The supplement of paper PMC4466140

B1: unnamed (peptide)
chain: LYKRKPILLPDPKPL
B2: unnamed (peptide)
chain: RRTRLRPPTPLSQLL

These binders were tested against AgAbp1 (assay: SPOT peptide array binding signal intensity (averaged, normalized) (arbitrary units (background-subtracted, floor 0; scale differs between SH3 domains)); higher = stronger binding of the SH3 domain to the peptide).
Procedure: (§1)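 GST-tagged SH3 domains from S. cerevisiae (Sc), A. gossypii (Ag), C. albicans (Ca) and S. pombe (Sp) were incubated at 10 ug/ml overnight at 4 C on cellulose SPOT membranes carrying 292 synthetic 15-mer peptides mined from the S. cerevisiae proteome (cysteines replaced by serines). Binding was detected with anti-GST antibody, HRP secondary and chemiluminescence, quantified with Genespotter, and reported as normalized spot intensities averaged over biological replicates.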

Binder	SPOT peptide array binding signal intensity
B1	30.5
B2	31.5

Each binder was assayed against AgBbc1 in the same assay as above.
Procedure: as §1

Binder	SPOT peptide array binding signal intensity
B1	≤ 0
B2	145

What follows are binders tested against AgBem1-D1 in the same assay as above.
Procedure: as §1

Binder	SPOT peptide array binding signal intensity
B1	≤ 0
B2	113

Each binder was assayed against AgBzz1-D1 in the same assay as above.
Procedure: as §1

Binder	SPOT peptide array binding signal intensity
B1	44
B2	80.8

What follows are binders tested against AgBzz1-D2 in the same assay as above.
Procedure: as §1

Binder	SPOT peptide array binding signal intensity
B1	70
B2	45.5

The binders below were run against AgCyk3 in the same assay as above.
Procedure: as §1

Binder	SPOT peptide array binding signal intensity
B1	≤ 0
B2	1.5

These binders were tested against AgFus1 in the same assay as above.
Procedure: as §1

Binder	SPOT peptide array binding signal intensity
B1	≤ 0
B2	1120

The binders below were run against AgHof1 in the same assay as above.
Procedure: as §1

Binder	SPOT peptide array binding signal intensity
B1	11
B2	123

What follows are binders tested against AgHse1 in the same assay as above.
Procedure: as §1

Binder	SPOT peptide array binding signal intensity
B1	93
B2	866

What follows are binders tested against AgLsb1 in the same assay as above.
Procedure: as §1

Binder	SPOT peptide array binding signal intensity
B1	208
B2	154

Each binder was assayed against AgLsb4 in the same assay as above.
Procedure: as §1

Binder	SPOT peptide array binding signal intensity
B1	1.5
B2	100

Each binder was assayed against AgMyo5 in the same assay as above.
Procedure: as §1

Binder	SPOT peptide array binding signal intensity
B1	≤ 0
B2	1.75

Each binder was assayed against AgNbp2 in the same assay as above.
Procedure: as §1

Binder	SPOT peptide array binding signal intensity
B1	4.5
B2	204

Each binder was assayed against AgRvs167 in the same assay as above.
Procedure: as §1

Binder	SPOT peptide array binding signal intensity
B1	≤ 0
B2	15.2

These binders were tested against AgSho1 in the same assay as above.
Procedure: as §1

Binder	SPOT peptide array binding signal intensity
B1	≤ 0
B2	64

What follows are binders tested against AgSla1-D1-D2 in the same assay as above.
Procedure: as §1

Binder	SPOT peptide array binding signal intensity
B1	29
B2	93

What follows are binders tested against AgSla1-D3 in the same assay as above.
Procedure: as §1

Binder	SPOT peptide array binding signal intensity
B1	9
B2	5

What follows are binders tested against CaAbp1-D1 in the same assay as above.
Procedure: as §1

Binder	SPOT peptide array binding signal intensity
B1	292
B2	218

The binders below were run against CaAbp1-D2 in the same assay as above.
Procedure: as §1

Binder	SPOT peptide array binding signal intensity
B1	140
B2	133

What follows are binders tested against CaBbc1 in the same assay as above.
Procedure: as §1

Binder	SPOT peptide array binding signal intensity
B1	16.5
B2	333

What follows are binders tested against CaBem1-D1 in the same assay as above.
Procedure: as §1

Binder	SPOT peptide array binding signal intensity
B1	≤ 0
B2	192

What follows are binders tested against CaBzz1-D1 in the same assay as above.
Procedure: as §1

Binder	SPOT peptide array binding signal intensity
B1	150
B2	233

Each binder was assayed against CaBzz1-D2 in the same assay as above.
Procedure: as §1

Binder	SPOT peptide array binding signal intensity
B1	40.8
B2	76.8

These binders were tested against CaCyk3 in the same assay as above.
Procedure: as §1

Binder	SPOT peptide array binding signal intensity
B1	4
B2	88.5

Each binder was assayed against CaFus1 in the same assay as above.
Procedure: as §1

Binder	SPOT peptide array binding signal intensity
B1	39
B2	1050

Each binder was assayed against CaHof1 in the same assay as above.
Procedure: as §1

Binder	SPOT peptide array binding signal intensity
B1	0.75
B2	7.63e-06

These binders were tested against CaHse1 in the same assay as above.
Procedure: as §1

Binder	SPOT peptide array binding signal intensity
B1	≤ 0
B2	60.6

Each binder was assayed against CaLsb1 in the same assay as above.
Procedure: as §1

Binder	SPOT peptide array binding signal intensity
B1	228
B2	0.5

These binders were tested against CaLsb4 in the same assay as above.
Procedure: as §1

Binder	SPOT peptide array binding signal intensity
B1	≤ 0
B2	307

What follows are binders tested against CaMyo5 in the same assay as above.
Procedure: as §1

Binder	SPOT peptide array binding signal intensity
B1	≤ 0
B2	4

The binders below were run against CaNbp2 in the same assay as above.
Procedure: as §1

Binder	SPOT peptide array binding signal intensity
B1	33
B2	512

Each binder was assayed against CaRvs167 in the same assay as above.
Procedure: as §1

Binder	SPOT peptide array binding signal intensity
B1	7.67
B2	40.8

Each binder was assayed against CaRvs167-3 in the same assay as above.
Procedure: as §1

Binder	SPOT peptide array binding signal intensity
B1	1.75
B2	16.5

These binders were tested against CaSho1 in the same assay as above.
Procedure: as §1

Binder	SPOT peptide array binding signal intensity
B1	≤ 0
B2	526

These binders were tested against CaSla1-D1-D2 in the same assay as above.
Procedure: as §1

Binder	SPOT peptide array binding signal intensity
B1	50
B2	574

Each binder was assayed against CaSla1-D3 in the same assay as above.
Procedure: as §1

Binder	SPOT peptide array binding signal intensity
B1	≤ 0
B2	12.9

Each binder was assayed against ScAbp1 in the same assay as above.
Procedure: as §1

Binder	SPOT peptide array binding signal intensity
B1	38
B2	70.5

These binders were tested against ScBbc1 in the same assay as above.
Procedure: as §1

Binder	SPOT peptide array binding signal intensity
B1	2
B2	61.6

What follows are binders tested against ScBem1-D1 in the same assay as above.
Procedure: as §1

Binder	SPOT peptide array binding signal intensity
B1	3
B2	111

These binders were tested against ScBzz1-D1 in the same assay as above.
Procedure: as §1

Binder	SPOT peptide array binding signal intensity
B1	20.5
B2	42

The binders below were run against ScBzz1-D2 in the same assay as above.
Procedure: as §1

Binder	SPOT peptide array binding signal intensity
B1	15.5
B2	26.2

The binders below were run against ScCyk3 in the same assay as above.
Procedure: as §1

Binder	SPOT peptide array binding signal intensity
B1	≤ 0
B2	83.8

Each binder was assayed against ScFus1 in the same assay as above.
Procedure: as §1

Binder	SPOT peptide array binding signal intensity
B1	≤ 0
B2	722

What follows are binders tested against ScHof1 in the same assay as above.
Procedure: as §1

Binder	SPOT peptide array binding signal intensity
B1	≤ 0
B2	4.5

What follows are binders tested against ScHse1 in the same assay as above.
Procedure: as §1

Binder	SPOT peptide array binding signal intensity
B1	267
B2	1120

The binders below were run against ScLsb1 in the same assay as above.
Procedure: as §1

Binder	SPOT peptide array binding signal intensity
B1	162
B2	63

What follows are binders tested against ScLsb2 in the same assay as above.
Procedure: as §1

Binder	SPOT peptide array binding signal intensity
B1	838
B2	5.5

What follows are binders tested against ScLsb3 in the same assay as above.
Procedure: as §1

Binder	SPOT peptide array binding signal intensity
B1	7
B2	1130

These binders were tested against ScLsb4 in the same assay as above.
Procedure: as §1

Binder	SPOT peptide array binding signal intensity
B1	≤ 0
B2	37.8

Each binder was assayed against ScMyo3 in the same assay as above.
Procedure: as §1

Binder	SPOT peptide array binding signal intensity
B1	≤ 0
B2	≤ 0

The binders below were run against ScMyo5 in the same assay as above.
Procedure: as §1

Binder	SPOT peptide array binding signal intensity
B1	0.5
B2	4.12

The binders below were run against ScNbp2 in the same assay as above.
Procedure: as §1

Binder	SPOT peptide array binding signal intensity
B1	14.5
B2	727

The binders below were run against ScPex13 in the same assay as above.
Procedure: as §1

Binder	SPOT peptide array binding signal intensity
B1	≤ 0
B2	16.2

The binders below were run against ScRvs167 in the same assay as above.
Procedure: as §1

Binder	SPOT peptide array binding signal intensity
B1	16.7
B2	148

What follows are binders tested against ScSho1 in the same assay as above.
Procedure: as §1

Binder	SPOT peptide array binding signal intensity
B1	62.5
B2	1180

These binders were tested against ScSla1-D1-D2 in the same assay as above.
Procedure: as §1

Binder	SPOT peptide array binding signal intensity
B1	135
B2	2070

These binders were tested against ScSla1-D3 in the same assay as above.
Procedure: as §1

Binder	SPOT peptide array binding signal intensity
B1	5
B2	3.38

What follows are binders tested against SpAbp1-D1 in the same assay as above.
Procedure: as §1

Binder	SPOT peptide array binding signal intensity
B1	29
B2	20.5

Each binder was assayed against SpBbc1 in the same assay as above.
Procedure: as §1

Binder	SPOT peptide array binding signal intensity
B1	≤ 0
B2	14.8

The binders below were run against SpBzz1-D1 in the same assay as above.
Procedure: as §1

Binder	SPOT peptide array binding signal intensity
B1	188
B2	486

The binders below were run against SpBzz1-D2 in the same assay as above.
Procedure: as §1

Binder	SPOT peptide array binding signal intensity
B2	≤ 0

These binders were tested against SpCyk3 in the same assay as above.
Procedure: as §1

Binder	SPOT peptide array binding signal intensity
B2	4

Each binder was assayed against SpHof1 in the same assay as above.
Procedure: as §1

Binder	SPOT peptide array binding signal intensity
B2	406

These binders were tested against SpHof1-2 in the same assay as above.
Procedure: as §1

Binder	SPOT peptide array binding signal intensity
B2	61.6

The binders below were run against SpHof1-3 in the same assay as above.
Procedure: as §1

Binder	SPOT peptide array binding signal intensity
B2	610

These binders were tested against SpHse1 in the same assay as above.
Procedure: as §1

Binder	SPOT peptide array binding signal intensity
B2	460

The binders below were run against SpLsb1 in the same assay as above.
Procedure: as §1

Binder	SPOT peptide array binding signal intensity
B2	87.8

These binders were tested against SpLsb4 in the same assay as above.
Procedure: as §1

Binder	SPOT peptide array binding signal intensity
B2	615

The binders below were run against SpMyo1 in the same assay as above.
Procedure: as §1

Binder	SPOT peptide array binding signal intensity
B2	12.1

The binders below were run against SpNbp2 in the same assay as above.
Procedure: as §1

Binder	SPOT peptide array binding signal intensity
B2	184

What follows are binders tested against SpPex13 in the same assay as above.
Procedure: as §1

Binder	SPOT peptide array binding signal intensity
B2	12.8

These binders were tested against SpRvs167 in the same assay as above.
Procedure: as §1

Binder	SPOT peptide array binding signal intensity
B2	24.8

The binders below were run against SpSla1-D1-D2 in the same assay as above.
Procedure: as §1

Binder	SPOT peptide array binding signal intensity
B2	53

What follows are binders tested against SpSla1-D3 in the same assay as above.
Procedure: as §1

Binder	SPOT peptide array binding signal intensity
B2	8
